Data from PubChem BioAssay (NCI).
Compounds without any hit were thinned out: in the full panel of roughly 79,000, 15% have a hit. The source made the active and inactive calls. Rule as the data show it: active = growth inhibition above about 70%; inactive = the rest.

Experiments:
[1] = NCI Yeast Anticancer Drug Screen. Data for the rad52 strain (AID 147);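 also: 0% = growth of vehicle-treated control cultures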; conditions: S. cerevisiae rad52 mutant growth inhibition, stronger effect = higher value
Procedure, shortened: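 DNA repair-defective yeast; compound exposure; growth scored against vehicle controls.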

[2] = NCI Yeast Anticancer Drug Screen. Data for the wt1 strain (AID 149);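 also: 0% = growth of vehicle-treated wt1 cultures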; conditions: S. cerevisiae wt1 strain (SPY 50644) growth inhibition, stronger effect = higher value
Procedure, shortened: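 Each compound is tested on wt1 yeast and the loss of growth versus vehicle gives the inhibition value.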

[3] = NCI Yeast Anticancer Drug Screen. Data for the rad50EPP+ strain (AID 151);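 also: 0% = growth of vehicle-treated control cultures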; conditions: S. cerevisiae rad50 mutant strain, stronger effect = higher value
Procedure, shortened: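 rad50EPP+ yeast treated with test compounds. Readout: growth vs vehicle control.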

[4] = NCI Yeast Anticancer Drug Screen. Data for the rad50 strain (AID 155);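 also: 0% = growth of vehicle-only cultures of the same strain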; conditions: S. cerevisiae rad50 strain growth inhibition, stronger effect = higher value
Procedure, shortened: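 Vehicle-treated cultures provide the reference for the growth inhibition reported for compound-exposed, repair-deficient yeast.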

[5] = NCI Yeast Anticancer Drug Screen. Data for the mec2-1 strain (AID 157); conditions: S. cerevisiae mec2-1 strain, stronger effect = higher value
Procedure, shortened: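 Growth inhibition is read against vehicle-treated controls after compound exposure of the mec2-1 yeast strain, which is defective in DNA damage repair or cell cycle control.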

[6] = NCI Yeast Anticancer Drug Screen. Data for the rad14 strain (AID 159);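 also: 0% = growth of vehicle-treated control cultures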; conditions: S. cerevisiae rad14 strain growth inhibition, stronger effect = higher value
Procedure, shortened: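 Inhibition of growth is reported for a repair-deficient yeast mutant following compound treatment, calculated relative to cultures that received vehicle.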

[7] = NCI Yeast Anticancer Drug Screen. Data for the sgs1 mgt1 strain (AID 161);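 also: 0% = growth of cultures given vehicle only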; conditions: S. cerevisiae sgs1 mgt1 strain, stronger effect = higher value
Procedure, shortened: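 Yeast cells carrying a defined DNA-repair defect were exposed to test compounds. Growth inhibition was measured relative to vehicle-treated controls.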

[8] = NCI Yeast Anticancer Drug Screen. Data for the CLN2oe strain (AID 163);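 also: 0% = growth of vehicle-only control cultures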; conditions: S. cerevisiae CLN2oe strain, stronger effect = higher value
Procedure, shortened: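 Compound-treated yeast; growth vs vehicle ctrl = % inhibition. Genetically altered strain (cell-cycle control).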

[9] = NCI Yeast Anticancer Drug Screen. Data for the cln2 rad14 strain (AID 165);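 also: 0% = growth equal to vehicle treated cultures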; conditions: S. cerevisiae cln2 rad14 strain, stronger effect = higher value
Procedure, shortened: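 Growth inhibition, relative to vehicle-treated controls, is the read-out. The test organism is a yeast strain with defined genetic alterations, cln2 rad14.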

[10] = NCI Yeast Anticancer Drug Screen. Data for the bub3 strain (AID 167); conditions: S. cerevisiae bub3 mutant strain, stronger effect = higher value
Procedure, shortened: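 Mutant yeast screening strain plus compound; vehicle-treated cultures serve as the 0% inhibition reference.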

[11] = NCI Yeast Anticancer Drug Screen. Data for the wt2 strain (AID 169); conditions: S. cerevisiae wt2 strain growth inhibition, stronger effect = higher value
Procedure, shortened: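 Compound exposure of yeast; growth compared with vehicle controls; inhibition reported.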

[12] = NCI Yeast Anticancer Drug Screen. Data for the mlh1 strain (AID 171);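 also: 0% = growth of vehicle-treated control cultures of the same strain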; conditions: S. cerevisiae mlh1 strain growth inhibition, stronger effect = higher value
Procedure, shortened: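 Compounds are applied to a genetically altered yeast strain, and its growth is compared with that of vehicle-treated cultures to give percent inhibition.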

[13] = NCI Yeast Anticancer Drug Screen. Data for the sgs1 strain (AID 173);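 also: 0% = growth of vehicle-only control cultures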; conditions: S. cerevisiae sgs1 mutant, stronger effect = higher value
Procedure, shortened: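 Compounds applied to genetically altered yeast; growth compared with vehicle-treated cultures to give % inhibition.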

[14] = NCI Yeast Anticancer Drug Screen. Data for the mlh1 rad18 strain (AID 175); conditions: S. cerevisiae mlh1 rad18 strain growth inhibition, stronger effect = higher value
Procedure, shortened: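 Cells of a genetically altered yeast strain, deficient in DNA damage repair, were treated with compound. Their growth was then compared with that of vehicle-treated cultures to give inhibition.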

[15] = NCI Yeast Anticancer Drug Screen. Data for the rad18 strain (AID 177); conditions: S. cerevisiae rad18 mutant growth inhibition, stronger effect = higher value
Procedure, shortened: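 Compounds are applied to a repair-deficient yeast strain, and growth is compared with that of vehicle-treated cultures to give percent inhibition.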

[16] = NCI Yeast Anticancer Drug Screen. Data for the mgt1 strain (AID 153); conditions: S. cerevisiae mgt1 mutant growth inhibition, stronger effect = higher value
Procedure, shortened: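 Growth inhibition relative to vehicle controls was scored for the mgt1 yeast strain after compound exposure.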

[17] = at 5.0 µM (retest, dose inferred, filed as 0.5)
[18] = at 50.0 µM (retest, dose inferred, filed as 5.0)

Measured: growth inhibition

CN(C)Cc1cc(N=Nc2ccc(Cl)cc2)ccc1OC(=O)c1ccccc1
active: [4]; at 50.0 µM 90.3% | [5]; at 50.0 µM 97.2% | [7]; at 50.0 µM 98.3% | [9]; at 50.0 µM 97% | [10]; at 50.0 µM 98.5% | [13]; at 100.0 µM 74% | [14]; at 50.0 µM 98.5%
inactive: [1]; at 1.2 µM 1% | [1]; at 3.7 µM 3% | [1]; at 11.0 µM 1% | [1]; at 33.0 µM 7% | [1]; at 100.0 µM 17% | [2]; at 1.2 µM 1% | [2]; at 3.7 µM 1% | [2]; at 11.0 µM 3% | [2]; at 33.0 µM 3% | [2]; at 100.0 µM -1% | [3]; at 1.2 µM 4% | [3]; at 3.7 µM 7% | [3]; at 11.0 µM 20% | [3]; at 33.0 µM 22% | [3]; at 100.0 µM 41% | [4]; at 1.2 µM 1% | [4]; at 3.7 µM 1% | [4]; [17] -10% | [4]; at 11.0 µM 1% | [4]; at 33.0 µM 5% | [4]; [18] 10% | [4]; at 100.0 µM 11% | [5]; at 1.2 µM -3% | [5]; at 3.7 µM 3% | [5]; [17] -2% | [5]; at 11.0 µM -2% | [5]; at 33.0 µM 3% | [5]; [18] 47% | [5]; at 100.0 µM 42% | [6]; at 1.2 µM -1% | [6]; at 3.7 µM -2% | [6]; at 11.0 µM 1% | [6]; at 33.0 µM 14% | [6]; at 100.0 µM 51% | [7]; [17] 38% | [7]; [18] 48% | [8]; at 1.2 µM 3% | [8]; at 3.7 µM -1% | [8]; at 11.0 µM 1% | [8]; at 33.0 µM 0% | [8]; at 100.0 µM 5% | [9]; [17] -20% | [9]; [18] 51% | [10]; at 1.2 µM -2% | [10]; at 3.7 µM -2% | [10]; [17] -15% | [10]; at 11.0 µM -4% | [10]; at 33.0 µM 5% | [10]; [18] 54% | [10]; at 100.0 µM 23% | [11]; at 1.2 µM 1% | [11]; at 3.7 µM 2% | [11]; at 11.0 µM 6% | [11]; at 33.0 µM 21% | [11]; at 100.0 µM 52% | [12]; at 1.2 µM 2% | [12]; at 3.7 µM 2% | [12]; at 11.0 µM 4% | [12]; at 33.0 µM 31% | [12]; at 100.0 µM 67% | [13]; at 1.2 µM 0% | [13]; at 3.7 µM 5% | [13]; at 11.0 µM 9% | [13]; at 33.0 µM 42% | [14]; [17] -9% | [14]; [18] 61% | [15]; at 1.2 µM 1% | [15]; at 3.7 µM 1% | [15]; at 11.0 µM -16% | [15]; at 33.0 µM 17% | [15]; at 100.0 µM 58%

COC(C(O)CO)C(O)C(O)C(=O)NNc1ccccc1 (stereo unspecified)
active: [1]; at 100.0 µM 93% | [16]; at 100.0 µM 94% | [4]; at 33.0 µM 79% | [4]; [18] 71% | [4]; at 50.0 µM 96.1% | [4]; at 100.0 µM 96% | [5]; [18] 76% | [5]; at 100.0 µM 94% | [7]; [18] 80% | [7]; at 50.0 µM 94.7% | [8]; at 100.0 µM 97% | [9]; at 50.0 µM 89% | [10]; [18] 97% | [10]; at 50.0 µM 96.1% | [10]; at 100.0 µM 93% | [11]; at 100.0 µM 86% | [12]; at 100.0 µM 97% | [13]; at 100.0 µM 97% | [14]; [18] 96% | [14]; at 50.0 µM 94.5% | [15]; at 11.0 µM 79% | [15]; at 33.0 µM 78% | [15]; at 100.0 µM 97%
inactive: [1]; at 1.2 µM 12% | [1]; at 3.7 µM 23% | [1]; at 11.0 µM 45% | [1]; at 33.0 µM 61% | [2]; at 1.2 µM 1% | [2]; at 3.7 µM 5% | [2]; at 11.0 µM 29% | [2]; at 33.0 µM 36% | [2]; at 100.0 µM 66% | [3]; at 1.2 µM 15% | [3]; at 3.7 µM 29% | [3]; at 11.0 µM 37% | [3]; at 33.0 µM 41% | [3]; at 100.0 µM 68% | [16]; at 1.2 µM -1% | [16]; at 3.7 µM 11% | [16]; at 11.0 µM 29% | [16]; at 33.0 µM 26% | [4]; at 1.2 µM 35% | [4]; at 3.7 µM 41% | [4]; [17] 9% | [4]; at 11.0 µM 68% | [5]; at 1.2 µM 0% | [5]; at 3.7 µM 4% | [5]; [17] 7% | [5]; at 11.0 µM 40% | [5]; at 33.0 µM 31% | [5]; at 50.0 µM 54.4% | [7]; [17] 15% | [8]; at 1.2 µM 8% | [8]; at 3.7 µM 7% | [8]; at 11.0 µM 57% | [8]; at 33.0 µM 62% | [9]; [17] 5% | [9]; [18] 68% | [10]; at 1.2 µM -1% | [10]; at 3.7 µM 1% | [10]; [17] 23% | [10]; at 11.0 µM 26% | [10]; at 33.0 µM 34% | [11]; at 1.2 µM -4% | [11]; at 3.7 µM 22% | [11]; at 11.0 µM 22% | [11]; at 33.0 µM 9% | [12]; at 1.2 µM 2% | [12]; at 3.7 µM 9% | [12]; at 11.0 µM 44% | [12]; at 33.0 µM 61% | [13]; at 1.2 µM -11% | [13]; at 3.7 µM 34% | [13]; at 11.0 µM 47% | [13]; at 33.0 µM 68% | [14]; [17] 28% | [15]; at 1.2 µM 17% | [15]; at 3.7 µM 49%
